Measured values published in PubChem BioAssay (NCATS).
Results filed as inconclusive are left out. Values without a mark were called inactive. Calls of active or inactive are those of the source. Calls follow the shape of the dose curve; as a rule, active = well fitted inhibition curve with a large enough effect; inconclusive = small, poorly fitted or top-dose-only effect; inactive = flat fitted curve, though single readings scatter.

Biological target: DNA repair nuclease/redox regulator APEX1 (Homo sapiens) (UniProt P27695)
Experiment: qHTS Validation Assay for Inhibitors of the Human Apurinic/apyrimidinic Endonuclease 1 (APE1) (AID 1705;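 as to activity change, negative = inhibition: TAMRA fluorescence gain over two minutes as APE1 cuts a quenched THF abasic duplex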)
Details: purified APE1 endonuclease activity, fluorescence, titration; series mostly up to 57.1 µM; activity change, negative = inhibition: at the top concentration
Description: Assay Provider: David M. Wilson, III, National Institute on Aging, NIH
Screening Center PI: Austin, C.P.
Screening Center: NIH Chemical Genomics Center [NCGC]
The apurinic/apyrimidinic endonuclease APE1 is the primary mammalian enzyme responsible for the removal of abasic (or AP) sites in DNA and functions centrally in the base excision DNA repair (BER) pathway. […] Thus, targeting APE1 could improve the efficacy of current treatment paradigms by promoting selective sensitization or protection of diseased and normal cells, respectively.
Inhibition of APE1 activity was screened by utilizing double-stranded short substrate containing tetrahydrofuran (THF) abasic site labeled with rhodamine-type fluorophore (TAMRA) at the 5'-end and with non-fluorescent Black Hole Quencher-2 (BHQ-2) at the opposing 3'-end. An increase in the fluorescence intensity due to incision of the abasic site by APE1 was used to measure the enzyme activity.
1. Substrate: 50 nM final concentration of TAMRA/BHQ-2 substrate dispensed throughout the plate.
2. Enzyme: […] nM APE1 final concentration in columns 1, 2, 5-48. Column 1 is neutral (100% activity)
3. Control: Pintool transfer of control inhibitor NSC-13755 to column 2 of all assay plates. Two-fold, 16 pt dilution in duplicate to produce final concentrations in the […] uM - […] nM range.
3. Buffer columns in columns 3 and 4 were used as negative control (no enzyme).
Three uL of enzyme were dispensed to 1536-well Greiner black solid bottom plates. Compounds (23 nL) were transferred via Kalypsys pintool. The plates were incubated for 15 min at room temperature, and then 1 uL of substrate solution was added to start the reaction. The plates were immediately transferred into ViewLux High-throughput CCD imager (Perkin-Elmer) in order to measure the reaction progress in kinetic mode (three reads every 60 seconds) using 525 nm excitation and 598 nm emission fluorescence protocol. The fluorescence intensity difference between the third and the first time points was used to compute reaction progress.
% is scaled to controls: 0 for no effect and ±100 for the full control effect; potency is read from the fitted curve at half-maximal effect.

Sequence of DNA repair nuclease/redox regulator APEX1 (Homo sapiens) (P27695 whole entry, looked up): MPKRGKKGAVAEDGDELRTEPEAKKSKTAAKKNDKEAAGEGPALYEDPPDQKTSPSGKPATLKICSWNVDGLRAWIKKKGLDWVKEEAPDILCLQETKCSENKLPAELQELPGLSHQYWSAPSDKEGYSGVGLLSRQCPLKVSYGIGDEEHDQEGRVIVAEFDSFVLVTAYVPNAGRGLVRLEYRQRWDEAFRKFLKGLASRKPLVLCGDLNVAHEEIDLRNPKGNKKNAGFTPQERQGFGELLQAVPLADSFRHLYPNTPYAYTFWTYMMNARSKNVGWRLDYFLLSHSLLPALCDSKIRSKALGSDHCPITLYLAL

Row | SMILES | activity change, negative = inhibition | Potency
1 | Nc1nc(Cl)nc2c1ncn2[C@@H]1O[C@H](COP(=O)(O)OP(=O)(O)OP(=O)(O)O)[C@H](O)[C@H]1O | 0.932% | 
2 | CC(C)C[C@H](N)CSSC[C@@H](N)CC(C)C | 2.27% | 
3 | N#Cc1c(-c2ccccc2)no[n+]1[O-] | 3.16% | 
4 | CCCCN1CCC(COC(=O)c2cc(Cl)c(N)c3c2OCCO3)CC1 | -0.488% | 
5 | COc1cc2c(cc1O)CCC1C2CC[C@]2(C)[C@@H](O)CC[C@@H]12 (some centres not stated) | -6.81% | 
6 | CC[C@H](C)C(=O)O[C@H]1CCC=C2C=C[C@H](C)[C@H](CC[C@@H]3C[C@H](O)CC(=O)O3)C21 (some centres not stated) | 3.79% | 
7 | C#C[C@]1(O)CC[C@H]2C3CCC4=Cc5oncc5CC4(C)C3CCC21C (some centres not stated) | -11.2% | 
8 | CC(=O)SC1CC2=CC(=O)CC[C@]2(C)C2CC[C@@]3(C)[C@@H](CC[C@@]34CCC(=O)O4)C12 (some centres not stated) | -1.35% | 
9 | N#CC(Cc1ccc(O)c(O)c1)C(=O)N1CCc2ccccc21 (configuration not stated) | -13% | 
10 | CC(=O)O[C@]1(C(C)=O)CC[C@H]2C3C=C(Cl)C4=CC(=O)[C@@H]5C[C@H]5[C@]4(C)C3CC[C@@]21C (some centres not stated) | -8.68% | 
11 | Cc1cc(N)c2ccccc2[n+]1CCCCCCCCCCCCCC[n+]1c(C)cc(N)c2ccccc21 |  | 28.2 µM (active)
12 | Cc1c(C)c2c(c(C)c1O)CCC(C)(CN1CCN(c3cc(N4CCCC4)nc(N4CCCC4)n3)CC1)O2 (configuration not stated) | -6.08% | 
13 | O=S(=O)(O)C1CCNCC1 | -3.44% | 
14 | CN1CCN(CC/C=C2/c3ccccc3Sc3ccc(S(=O)(=O)N(C)C)cc32)CC1 | -4.72% | 
15 | C=C[C@@H]1CN2CC[C@@H]1C[C@@H]2[C@H](O)c1ccnc2ccc(OC)cc12 | 6.12% | 
16 | C[C@H]1c2cccc(O)c2C(O)=C2C(=O)[C@]3(O)C(O)=C(C(N)=O)C(=O)C(N(C)C)[C@@H]3[C@@H](O)C21 (some centres not stated) | 13.2% | 
17 | C[C@]12C[C@H](O)C3[C@@H](CCC4=CC(=O)CC[C@@]43C)[C@@H]1CC[C@@H]2C(=O)CO (some centres not stated) | -3.41% | 
